The text below walks through data of PubChem BioAssay.

Test [1] is described as follows: antimalarial activity against Dd2 strain (AID 2302;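 active = growth inhibition above 50% at the single 2 µM test dose, taken to imply half-maximal potency below 2 µM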;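 note: 0% = DMSO untreated growth and 100% = chloroquine plus artemisinin killed control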). Conditions: P. falciparum Dd2 in RBCs, LDH growth readout, 72 h; at 2 µM; stronger effect = higher value.
Test [2] can be described thus: human hepatoma cell viability loss – ATP luminescence, cytotoxicity control for P. falciparum antimalarial project, primary screen (AID 2303;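 active = inhibition above 50%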;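 note: 0% = DMSO wells and 100% = digitonin-killed cells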). Conditions: HepG2 viability, 24-48 h, at 10 µM, stronger effect = higher value.
Test [3] has as its target L-lactate dehydrogenase (Plasmodium falciparum (isolate CDC / Honduras)) (UniProt Q27743). The test can be described thus: PfLDH activity inhibition – cell lysate, 3D7 strain, counter-screen for P. falciparum growth inhibition project (AID 2304).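 Note: 0% = vehicle and 100% = reference inhibitor.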 The note with it: P. falciparum 3D7 crude extract, LDH APAD/NBT absorbance; at 2 µM; stronger effect = higher value.
Test [4] can be described thus: inhibition of 3D7 malaria parasite growth – strain 3D7 (AID 2306).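 Note: 0% = DMSO wells and 100% = chloroquine plus artemisinin control wells.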 Conditions: P. falciparum 3D7 erythrocytic growth, LDH absorbance, 72 h; at 2 µM; stronger effect = higher value.
For test [5], the target named is Calcium-dependent protein kinase 1 (Plasmodium falciparum (isolate 3D7)) (UniProt P62344). The test can be described thus: PfCDPK1 kinase inhibitors, biochemical, TCAMS library (AID 1159585; cut-off not given, nearly all actives have IC50 up to about 0.98 µM;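 note: inhibitors leave more ATP so luminescence rises with inhibition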). Conditions: recombinant PfCDPK1, Kinase-Glo ATP depletion luminescence. For orientation: Kinase-Glo reads ATP consumption through a luciferase reaction.
Calcium-dependent protein kinase 1 (Plasmodium falciparum (isolate 3D7)), sequence (P62344 whole entry, looked up): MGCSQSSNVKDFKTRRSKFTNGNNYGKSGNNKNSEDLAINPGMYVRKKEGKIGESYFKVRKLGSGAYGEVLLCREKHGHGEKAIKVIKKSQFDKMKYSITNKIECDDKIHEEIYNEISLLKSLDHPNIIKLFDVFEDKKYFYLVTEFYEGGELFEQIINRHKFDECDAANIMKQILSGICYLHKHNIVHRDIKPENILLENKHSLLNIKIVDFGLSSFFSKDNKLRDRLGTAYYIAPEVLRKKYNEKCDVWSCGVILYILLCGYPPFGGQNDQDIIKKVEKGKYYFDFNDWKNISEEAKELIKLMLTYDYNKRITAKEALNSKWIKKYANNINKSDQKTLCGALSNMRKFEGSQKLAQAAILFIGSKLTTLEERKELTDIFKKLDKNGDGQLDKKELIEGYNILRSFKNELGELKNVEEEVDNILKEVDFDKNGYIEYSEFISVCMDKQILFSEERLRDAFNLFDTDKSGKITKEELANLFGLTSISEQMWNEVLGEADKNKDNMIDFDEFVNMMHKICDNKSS
For test [6], the target named is Plasmodium falciparum protein kinase 6 (PK6, PF3D7_1337100) (UniProt Q8IDW1). As to the kind of experiment: PfPK6 kinase inhibitors, biochemical, TCAMS library (AID 1159586). The note with it: recombinant PfPK6, Kinase-Glo ATP depletion luminescence.
Plasmodium falciparum protein kinase 6 (PK6, PF3D7_1337100), sequence (Q8IDW1 1-305): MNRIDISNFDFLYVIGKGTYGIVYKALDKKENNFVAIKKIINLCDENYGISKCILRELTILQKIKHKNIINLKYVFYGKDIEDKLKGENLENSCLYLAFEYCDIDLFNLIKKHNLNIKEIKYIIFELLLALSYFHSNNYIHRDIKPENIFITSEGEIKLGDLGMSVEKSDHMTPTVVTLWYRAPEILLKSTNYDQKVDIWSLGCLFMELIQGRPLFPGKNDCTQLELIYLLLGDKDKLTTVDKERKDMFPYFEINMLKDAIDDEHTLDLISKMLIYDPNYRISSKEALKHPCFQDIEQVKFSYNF
Test [7] addresses Protein kinase 7 (PK7), Plasmodium falciparum 3D7 (PF3D7_0213400) (UniProt Q7YTF7). The test can be described thus: inhibition of Plasmodium PK7 catalytic activity – biochemical, TCAMS antimalarial set, Kinase-Glo luminescence (AID 1159587). Conditions: recombinant PfPK7, Kinase-Glo ATP depletion luminescence.
Test [8] concerns the target Calcium-dependent protein kinase 4 (Plasmodium falciparum (isolate 3D7)) (UniProt Q8IBS5). As to the kind of experiment: PfCDPK4 kinase inhibitors, biochemical, TCAMS library (AID 1159588; cut-off not given, nearly all actives have IC50 up to about 0.91 µM). The note with it: recombinant PfCDPK4, Kinase-Glo ATP depletion luminescence.

The inhibition is the change of the read-out against control, counted positive when it falls.

Unmarked numbers belong to inactive results. For some of these results: Measured potencies and affinities stand elsewhere. Activity calls are given as the source filed them. Unless noted, the rule behind the calls is not given here.

L-lactate dehydrogenase (Plasmodium falciparum (isolate CDC / Honduras)), sequence (Q27743 whole entry, looked up): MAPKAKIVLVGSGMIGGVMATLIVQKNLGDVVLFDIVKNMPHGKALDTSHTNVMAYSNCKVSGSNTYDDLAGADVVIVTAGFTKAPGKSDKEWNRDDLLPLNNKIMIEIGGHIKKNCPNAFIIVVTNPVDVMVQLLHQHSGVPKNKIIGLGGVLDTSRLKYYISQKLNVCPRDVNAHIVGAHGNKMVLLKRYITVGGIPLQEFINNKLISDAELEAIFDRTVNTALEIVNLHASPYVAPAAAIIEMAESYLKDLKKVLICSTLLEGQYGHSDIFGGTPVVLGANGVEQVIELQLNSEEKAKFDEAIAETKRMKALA
Calcium-dependent protein kinase 4 (Plasmodium falciparum (isolate 3D7)), sequence (Q8IBS5 whole entry, looked up): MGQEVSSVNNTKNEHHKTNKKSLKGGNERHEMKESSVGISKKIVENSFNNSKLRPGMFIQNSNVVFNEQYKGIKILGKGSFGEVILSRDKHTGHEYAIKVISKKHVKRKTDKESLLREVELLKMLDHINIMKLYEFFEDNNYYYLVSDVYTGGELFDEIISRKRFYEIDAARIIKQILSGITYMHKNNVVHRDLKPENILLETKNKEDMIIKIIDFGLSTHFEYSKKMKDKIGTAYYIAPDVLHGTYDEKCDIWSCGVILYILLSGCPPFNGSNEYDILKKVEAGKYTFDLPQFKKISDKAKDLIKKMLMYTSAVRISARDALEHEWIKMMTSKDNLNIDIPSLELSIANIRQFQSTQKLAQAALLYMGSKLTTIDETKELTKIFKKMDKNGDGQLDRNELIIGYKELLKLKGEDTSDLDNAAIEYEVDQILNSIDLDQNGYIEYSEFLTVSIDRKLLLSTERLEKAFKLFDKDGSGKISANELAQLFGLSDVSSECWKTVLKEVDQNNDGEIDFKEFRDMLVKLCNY
Protein kinase 7 (PK7), Plasmodium falciparum 3D7 (PF3D7_0213400), sequence (Q7YTF7 1-343): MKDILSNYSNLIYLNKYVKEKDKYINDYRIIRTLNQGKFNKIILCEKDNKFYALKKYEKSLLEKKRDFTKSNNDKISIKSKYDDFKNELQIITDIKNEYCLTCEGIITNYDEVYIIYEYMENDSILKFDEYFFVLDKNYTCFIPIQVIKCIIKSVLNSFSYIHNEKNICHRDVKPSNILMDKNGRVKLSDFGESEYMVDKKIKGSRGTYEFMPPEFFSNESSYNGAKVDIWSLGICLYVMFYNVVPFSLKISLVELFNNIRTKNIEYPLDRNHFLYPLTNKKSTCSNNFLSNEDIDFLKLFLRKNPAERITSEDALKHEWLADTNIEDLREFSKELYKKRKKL

For the molecule `COc1cccc(NC(=O)[C@H](C)n2c(=O)[nH]c3ccccc3c2=O)c1`, the growth inhibition in test [1] is 92% (active); in test [4], 100% (active). For the same molecule, the results for the inhibition in test [2] and in test [3] were 8% and -3%, respectively. Also, the result in test [5], in test [6], in test [7] and in test [8] was inactive.

Consider `O=C(Nc1ccccc1)N1CCC(CN2CCOC(c3ccccc3)(c3ccccc3)C2)CC1`, for which the growth inhibition in test [1] is 98% (active); in test [4] it was 96% (active). In addition, the inhibition in test [2] was 10%; in test [3], 2%. Moreover, the result in test [5], in test [6], in test [7] and in test [8] was inactive.

Take `CCOC(=O)c1[nH]c2cc(Cl)cc(Cl)c2c1/C=C/C(=O)Nc1ccc(-c2cnc(NC(C)=O)[nH]2)cc1`: the growth inhibition in test [1] is 65% (active); in test [4] it was 100% (active). In addition, the inhibition is 45% in test [2] and -3% in test [3]. Besides, the outcome in test [5], in test [6], in test [7] and in test [8] was inactive.

With `COc1ccc2nccc([C@@H](O)CN3CCC(NCc4ccc5c(c4)N(C)C(=O)CO5)CC3)c2c1`, the growth inhibition was 95% (active) in test [1] and 101% (active) in test [4]. In addition, the inhibition was -3% in test [2] and 6% in test [3]. Also, the outcome in test [5], in test [6], in test [7] and in test [8] was inactive.

`CCCCCCn1c(Sc2ccc(C#N)c([N+](=O)[O-])c2)nnc1-c1cccc(Cl)c1`: the growth inhibition is 90% (active) in test [1] and 96% (active) in test [4]. Besides, the inhibition in test [2] was 17%; in test [3] it was 1%. Moreover, the result in test [5], in test [6], in test [7] and in test [8] was inactive.

For `COc1cc2c(cc1N1CCN(C)CC1)N(C(=O)Nc1ccc(-c3ccncc3)c(Cl)c1Cl)CC2`, the results for the growth inhibition in test [1] and in test [4] were 4% and 102% (active), respectively. Moreover, the inhibition is 10% in test [2] and -6% in test [3]. The result in test [5], in test [6], in test [7] and in test [8] was inactive.

For the molecule `COc1ccc(-n2ccnc2SCC(=O)Nc2cc(Cl)ccc2OC)c(OC)c1`, the values for the growth inhibition in test [1] and in test [4] were 92% (active) and 96% (active), respectively. Also, the values for the inhibition in test [2] and in test [3] were -3% and -8%, respectively. The result in test [5], in test [6], in test [7] and in test [8] was inactive.

Turning to `CNC(=O)NC1=NC(C)(C)N(OCc2ccc(Cl)c(Cl)c2)C(NC(=O)NC)=N1`, the growth inhibition in test [1] was -3%; in test [4] it was 99% (active). The inhibition was 1% in test [2] and -2% in test [3]. Moreover, the result in test [5], in test [6], in test [7] and in test [8] was inactive.

With `N#Cc1ccc(C=CC(=O)NC2CCC(CCN3CCc4ccc(-c5cnccn5)cc4CC3)CC2)cc1` (stereo not given), the growth inhibition in test [1] is 87% (active); in test [4], 100% (active). The inhibition is 37% in test [2] and -5% in test [3]. The outcome in test [5], in test [6], in test [7] and in test [8] was inactive.

As for `CCOC(=O)c1cc(C(=O)NCCCCN2CCC(c3cn(C)c4ccccc34)CC2)ccc1-c1ccc(C(F)(F)F)cc1`, the growth inhibition in test [1] is 6%; in test [4], 91% (active). For the same molecule, the inhibition in test [2] is 25%; in test [3] it was -3%. For the same molecule, the outcome in test [5], in test [6], in test [7] and in test [8] was inactive.

On to `CN1CCC(NCc2cccc(-c3nn(C)c4nc(NC5CCCC5)ncc34)c2)CC1`, for which the results for the growth inhibition in test [1] and in test [4] were 44% and 98% (active), respectively. The inhibition is 1% in test [2] and -2% in test [3]. Besides, the result in test [5], in test [6], in test [7] and in test [8] was inactive.

For the molecule `Oc1ccc(CCNCCCCCCNCCc2ccc(Cl)c3ccccc23)cc1O`, the figures for the growth inhibition in test [1] and in test [4] were 1% and 99% (active), respectively. Moreover, the inhibition in test [2] was 22%; in test [3], -4%. Besides, the outcome in test [5], in test [6], in test [7] and in test [8] was inactive.

For `Cc1ccc(Cn2nc(Cl)c(N3CCCNCC3)cc2=O)cc1NC(=O)Nc1ccc(-c2ccccc2)cc1`, the growth inhibition in test [1] was 55% (active); in test [4], 101% (active). For the same molecule, the figures for the inhibition in test [2] and in test [3] were 90% (active) and -1%, respectively. The outcome in test [5], in test [6], in test [7] and in test [8] was inactive.

`CCc1cn2c3c(cc(C(=O)N[C@@H](Cc4ccccc4)[C@H](O)CNCc4ccc(C)cc4)cc13)N(C)S(=O)(=O)CC2`: the growth inhibition in test [1] is 98% (active); in test [4], 99% (active). The values for the inhibition in test [2] and in test [3] were -4% and 5%, respectively. Moreover, the result in test [5], in test [6], in test [7] and in test [8] was inactive.

Consider `COc1ccc(Nc2c3ccc(Cl)cc3nc3ccc(OC)cc23)cc1`, for which the growth inhibition in test [1] was 99% (active); in test [4], 94% (active). The inhibition in test [2] was 14%; in test [3], 3%. The outcome in test [5], in test [6], in test [7] and in test [8] was inactive.

Turning to `OCCNc1nc(Nc2ccc(Cl)cc2)nc2ccccc12`, the growth inhibition in test [1] was 99% (active); in test [4] it was 102% (active). For the same molecule, the inhibition in test [2] is 30%; in test [3] it was -1%. Also, the result in test [5], in test [6], in test [7] and in test [8] was inactive.

With `N#Cc1ccc(N[C@@H](CC2CCCCC2)C(=O)N[C@@H]2CCCc3ccccc32)c2ccccc12`, the growth inhibition in test [1] and in test [4] was 99% (active) each time. Also, the results for the inhibition in test [2] and in test [3] were 12% and -5%, respectively. In addition, the outcome in test [5], in test [6], in test [7] and in test [8] was inactive.

For the molecule `Cc1[nH]c2ccc(NS(C)(=O)=O)cc2c1C1CCN(CCC2CCN(C(=O)/C=C/c3ccc(Cl)c(Cl)c3)CC2)CC1`, the values for the growth inhibition in test [1] and in test [4] were 94% (active) and 100% (active), respectively. For the same molecule, the values for the inhibition in test [2] and in test [3] were 23% and -1%, respectively. In addition, the result in test [5], in test [6], in test [7] and in test [8] was inactive.

`O=C(Nc1ccc(C(F)(F)F)cc1)NC1CCN(c2ccnc3cc(Cl)ccc23)CC1`: the growth inhibition in test [1] is 74% (active); in test [4], 102% (active). Besides, the inhibition is 22% in test [2] and -3% in test [3]. Moreover, the outcome in test [5], in test [6], in test [7] and in test [8] was inactive.

Regarding `Cc1nc(-c2cccc(NC(C)C(=O)Nc3cc(C(F)(F)F)ccc3N3CCOCC3)c2)cs1` (stereo not given), the growth inhibition in test [1] was 97% (active); in test [4] it was 82% (active). Further, the results for the inhibition in test [2] and in test [3] were 3% and -2%, respectively. Further, the result in test [5], in test [6], in test [7] and in test [8] was inactive.
